Data from ChEMBL document CHEMBL4513156, “CO-ADD screening of NCPRI (Romania) compounds”.
Entries with a potency or affinity are not part of this list.

Key:
Staphylococcus aureus = conditions: Concentration 32 ug.mL-1; ASSAY_TEST Inhibition of Bacterial Growth; detection method Absorption (OD600); MEDIA CAMHB; plate type 384well; NBS; CORNING #3640; time 18 hr
Escherichia coli = conditions: Concentration 32 ug.mL-1; ASSAY_TEST Inhibition of Bacterial Growth; detection method Absorption (OD600); MEDIA CAMHB; plate type 384well; NBS; CORNING #3640; time 18 hr

Row | Structure (SMILES) | Inhibition (Staphylococcus aureus) [%] | Inhibition (Escherichia coli) [%]
1 | O=C(NN=CC[C@@H]1[C@@H](COC2CCCCO2)[C@H](OC2CCCCO2)C[C@@H]1O)c1ccncc1 (some centres undefined) | 12.15 | 6.4
2 | O=C(NNC(=O)c1cccc([N+](=O)[O-])c1C(=O)O)c1ccncc1 | 23.26 | 20.08
3 | O=C(N/N=C1\CC[C@@H]2[C@H]1[C@H](OC(=O)c1ccccc1)C[C@@H]2OC(=O)c1ccccc1)c1ccncc1 | 27.83 | 14.7
4 | NNC(=O)c1ccncc1 [ISONIAZID] | 27.38 | 20.51
5 | O=C(N/N=C1/C[C@@H]2[C@@H](C(=O)O)[C@H]1C[C@H]2Cl)c1ccncc1 | 32.79 | 18
6 | O=C(NNC(c1ccccc1)(c1ccccc1)c1ccccc1)c1ccncc1 | 1.88 | 5.22
7 | O=C(N/N=C/COc1cccc(Cl)c1)c1ccncc1 | 8.36 | 6.4
8 | O=C(N/N=C1/C[C@@H]2[C@H](COC(c3ccccc3)(c3ccccc3)c3ccccc3)C[C@H](COC(c3ccccc3)(c3ccccc3)c3ccccc3)[C@@H]2C1)c1ccncc1 | -0.42 | 11.41
9 | O=C(N/N=C/C[C@@H]1[C@@H](/C=N/NC(=O)c2ccncc2)[C@H](O)C[C@@H]1O)c1ccncc1 | 16.7 | 6.29
10 | COC(=O)CCCCCC[C@@H]1[C@@H](/C=N/NC(=O)c2ccncc2)[C@H](O)C[C@@H]1O | 12.62 | 6.85
11 | O=C(N/N=C1/C[C@H]2[C@H](CO)[C@@H]1C[C@@H]2Cl)c1ccncc1 | 26.26 | 16.12
12 | O=C(ON/N=C/[C@@H]1[C@@H]2C[C@H](Cl)[C@H]1C[C@H]2O)c1ccncc1 | 25.17 | 12.76
13 | O=C(NN=CC[C@@H]1[C@@H](/C=C/[C@@H](O)CCc2ccccc2)[C@H](OC(=O)c2ccccc2)C[C@@H]1O)c1ccncc1 | 18.76 | 8.83
14 | O=C(N/N=C1\C[C@@H]2[C@@H](CO)[C@H]1C[C@H]2Cl)c1ccncc1 | 26.12 | 15.81
15 | CC(C)(C)[Si](C)(C)OC[C@H]1[C@H](CC=NNC(=O)c2ccncc2)[C@H](O)C[C@@H]1O[Si](C)(C)C(C)(C)C | 21.42 | 11.91
16 | O=C(NNC(=O)[C@@H]1C[C@H](C(=O)O)[C@@H]2CCC[C@@H]21)c1ccncc1 | 31.35 | 13.96
17 | O=C(N/N=C/CCCO)c1ccncc1 | 10.52 | 5.12
18 | O=C(NN=CC[C@H]1[C@H](CO)[C@@H](O)C[C@H]1O)c1ccncc1 | 21.6 | 12.24
19 | O=C1C[C@@H]2[C@@H](C=NNC(=O)c3ccncc3)[C@@H](C[C@H]2Cl)O1 | 33.55 | 18.72

Row | Structure (SMILES) | Inhibition (Staphylococcus aureus) [%] | Inhibition (Escherichia coli) [%]
20 | O=C(N/N=C1/C2C[C@H]3C(C2CO)[C@H]13)c1ccncc1 (some centres undefined) | 21.76 | 11.47
21 | O=C(N/N=C/[C@@H]1C[C@H](CO)[C@@H]2CCC[C@@H]21)c1ccncc1 | 23.56 | 14.61
22 | COC(=O)C[C@H]1[C@H](/C=N\NC(=O)c2ccncc2)[C@@H](O[Si](C)(C)C(C)(C)C)C[C@@H]1Cl | 29.13 | 13.69
23 | O=C(NN=C[C@H]1[C@H]2CC(O)OC[C@H]2C[C@H]1O)c1ccncc1 (some centres undefined) | 15.22 | 4.63
24 | O=C(N/N=C1/C2C[C@H]3C(C2C(=O)O)[C@@H]13)c1ccncc1 (some centres undefined) | 16.39 | 13.83
25 | CC(C)(C)[Si](C)(C)O[C@H](/C=C/[C@@H]1[C@@H](CC=NNC(=O)c2ccncc2)[C@@H](O)C[C@H]1O[Si](C)(C)C(C)(C)C)CCc1ccccc1 | 11.86 | 7.54
26 | O=C(N/N=C/C[C@@H]1[C@@H](CO)[C@H](O)C[C@@H]1O)c1ccncc1 | 22.27 | 13.16
27 | O=C(N/N=C1\C[C@@H]2[C@H](COC(c3ccccc3)(c3ccccc3)c3ccccc3)C[C@H](CO)[C@@H]2C1)c1ccncc1 | 13.89 | 6.21
28 | O=C(NNC(=O)c1ccc([N+](=O)[O-])cc1C(=O)O)c1ccncc1 | 30.83 | 15.66
29 | O=C(N/N=C/C[C@@H]1[C@@H](/C=C/[C@@H](O)COc2ccccc2)[C@H](O)C[C@@H]1O)c1ccncc1 | 16.08 | 10.98
30 | COC(=O)CCCCCC[C@@H]1[C@@H](/C=N/NC(=O)c2ccncc2)[C@H](OC(=O)c2ccccc2)C[C@@H]1O | 26.15 | 14.2
31 | O=C1C[C@H]2[C@H](/C=N/NC(=O)c3ccncc3)[C@H](C[C@@H]2Cl)O1 | 34.06 | 18.17
32 | O=C(N/N=C/C[C@@H]1[C@@H](/C=C/[C@@H](O)COc2cccc(Cl)c2)[C@H](O)C[C@@H]1O)c1ccncc1 | 27.05 | 14.88
33 | O=C(NN=C[C@H]1[C@@H]2CCO[C@@H]2C[C@@H]1O)c1ccncc1 | 13.82 | 5.67
34 | O=C(NNC(=O)[C@@H]1C[C@H](C(=O)O)[C@@H]2CC=C[C@@H]21)c1ccncc1 | 32.09 | 14.78
35 | CC(C)(C)[Si](C)(C)OCC1C2C[C@H]3C1[C@@H]3/C2=N/NC(=O)c1ccncc1 (some centres undefined) | 14.57 | 8.28
36 | O=C(N/N=C1/C[C@@H]2[C@H](C1)[C@H](OC(=O)c1ccccc1)C[C@@H]2OC(=O)c1ccccc1)c1ccncc1 | 26.15 | 8.09
37 | O=C(NN=CC[C@@H]1[C@@H](/C=C/[C@@H](O)CCc2ccccc2)[C@H](O)C[C@@H]1O)c1ccncc1 | 16.65 | 9.46
